Data on 18 compounds can be found in PubChem BioAssay (Tox21).

Test [1] has as its target Thyrotropin-releasing hormone receptor (Homo sapiens) (UniProt P34981). The experiment in a line: qHTS assay to identify small molecule agonists of the thyrotropin-releasing hormone receptor (TRHR) signaling pathway (AID 1346891; calls by dose curve; note: series mostly up to about 58 µM). Summed up: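 Agonist-mode intracellular calcium readout: kinetic fluorescence over 3 min at 1 s intervals after compound addition to TRHR-HEK293 cells (18 h seeded, 2 h dye-loaded at 37 C). Fifteen concentrations, triplicates.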
For orientation: Quantitative high-throughput screening tests each substance at several concentrations.

Test [2] in a line: Human pregnane X receptor (PXR) small molecule agonists, qHTS cell viability counter screen (AID 1346977). Note: nearly all actives have a fitted effect of over 50% in size. Note: potency is the fitted concentration of half-maximal effect. Put shortly:
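Same-well viability read: CellTiter-Fluor added after 23 hr compound exposure, fluorescence measured 1 hr later. Cells were PXR-Luc HepG2 seeded at 2,000/well in 5% charcoal-stripped FBS medium, rested 5 hr before dosing at 37 C.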

Test [3] can be described thus: Caspase-3/7 induction in HepG2 cells by small molecules, qHTS cell viability counter screen (AID 1346981). Note: series mostly up to about 92 µM; nearly all actives have a fitted effect of over 30% in size. Summed up: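 Treatment of HepG2 cells with DMSO-delivered compounds ran 16 hr at 37 C following a 5-hr pre-incubation of 2,000 cells/well. CellTiter-Fluor fluorescence, read after 1 hr, served as the viability measure in a qHTS format.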
For test [4], the target named is Nuclear receptor subfamily 1 group I member 2 (Homo sapiens) (UniProt O75469). The experiment in a line: Human pregnane X receptor (PXR) small molecule agonists, qHTS assay (AID 1346982). Note: nearly all actives have a fitted effect of over 35% in size. Note: potency is the fitted concentration of half-maximal effect. Summed up:
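Stable HepG2 line reporting PXR-mediated CYP3A4 expression via luciferase. Treatment: 24 hr with compounds in DMSO at 37 C. Detection: ONE-Glo luminescence.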

Test [5] concerns the target Cytochrome P450 2D6 (Homo sapiens) (UniProt P10635). The experiment in a line: Cytochrome P450 Family 2 Subfamily D Member 6 (CYP2D6) small molecule antagonists: luciferase reporter qHTS assay (AID 1671196). Note: nearly all actives have a fitted effect of over 50% in size. Note: potency is the fitted concentration of half-maximal effect. Summed up:
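Chemicals tested for interference with CYP2D6 activity; proluciferin substrate, NADPH regeneration, 1 h at room temperature, luminescent detection.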

Test [6] concerns the target Cytochrome P450 2C19 (Homo sapiens) (UniProt P33261). The experiment in a line: Cytochrome P450 Family 2 Subfamily C Member 19 (CYP2C19) small molecule antagonists: luciferase reporter qHTS assay (AID 1671197). Note: nearly all actives have a fitted effect of over 65% in size. Note: potency is the fitted concentration of half-maximal effect. Summed up:
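Compounds were tested on CYP2C19 activity via proluciferin conversion to luciferin. The 37C, 1 h reaction followed NADPH addition; detection reagent stopped it.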
On the technique in general: In a reporter assay the amount or activity of a reporter protein is the signal.

In test [7] the target is Cytochrome P450 2C9 (Homo sapiens) (UniProt P11712). The experiment in a line: Cytochrome P450 Family 2 Subfamily C Member 9 (CYP2C9) small molecule antagonists: luciferase reporter qHTS assay (AID 1671198). Note: nearly all actives have a fitted effect of over 50% in size. Note: potency is the fitted concentration of half-maximal effect. Summed up: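 Enzyme-substrate mix preincubated with compound 10 min at room temperature; reaction started with NADPH regeneration solution, 1 h 37C. Luminescent luciferin product read after 20 min detection reagent.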

Test [8] deals with Cytochrome P450 1A2 (Homo sapiens) (UniProt P05177). The experiment in a line: Cytochrome P450 Family 1 Subfamily A Member 2 (CYP1A2) small molecule antagonists: luciferase reporter qHTS assay (AID 1671199). Note: nearly all actives have a fitted effect of over 50% in size. Note: potency is the fitted concentration of half-maximal effect. Summed up:
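Read-out is luminescence from luciferin detection reagent (20 min) proportional to CYP1A2 activity; compounds in DMSO preincubated 10 min with enzyme and proluciferin substrate, then NADPH regeneration solution, 1 h, room temperature.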

The target of test [9] is Voltage-gated inwardly rectifying potassium channel KCNH2 (Homo sapiens) (UniProt Q12809). The experiment in a line: Human Ether-a-go-go-Related Gene (hERG) channel small molecule antagonists: fluorescence cell-based qHTS assay (AID 1671200). Note: nearly all actives have a fitted effect of over 50% in size. Note: potency is the fitted concentration of half-maximal effect. Put shortly:
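Thallium flux as potassium surrogate: FluxOR II dye loaded 1 h at room temperature into hERG-expressing U2OS cells, then stimulus buffer added after 10 min. Kinetic 480 nm excitation/540 nm emission read, 2 min.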
For orientation: hERG is a cardiac potassium channel; its block is linked to QT prolongation.

The target of test [10] is Cytochrome P450 3A4 (Homo sapiens) (UniProt P08684). The experiment in a line: Cytochrome P450 Family 3 Subfamily A Member 4 (CYP3A4) small molecule antagonists: luciferase reporter qHTS assay (AID 1671201). Note: nearly all actives have a fitted effect of over 50% in size. Note: potency is the fitted concentration of half-maximal effect. Put shortly:
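Recombinant human CYP3A4 converts a proluciferin substrate to luciferin over 1 h at room temperature after NADPH regeneration solution is added (compound preincubated 10 min); detection reagent stops reaction, luminescence read 20 min later as relative units.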

Test [11] in a line: Caspase-3/7 induction in HepG2 cells by small molecules, qHTS assay (AID 1346978). Note: nearly all actives have a fitted effect of over 15% in size. Summed up: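 Caspase-3/7 induction was measured by Caspase-Glo 3/7 luminescence (30 min, room temperature) after a 17 hr compound exposure of wild-type HepG2 cells seeded at 2,000 per well and pre-incubated 5 hr.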
Test [12] is described as follows: Caspase-3/7 induction in CHO-K1 cells by small molecules, qHTS cell viability counter screen (AID 1346979). Note: nearly all actives have a fitted effect of over 35% in size. Summed up: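 Cytotoxicity counter screen: CellTiter-Fluor added to compound-treated wild-type CHO-K1 cells at 16 h (37C, 5% CO2), fluorescence measured 1 h later; same wells as caspase-3/7 measurement.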
Test [13] can be described thus: Caspase-3/7 induction in CHO-K1 cells by small molecules, qHTS assay (AID 1346980). Note: nearly all actives have a fitted effect of over 15% in size. Summed up:
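Luminescent Caspase-Glo 3/7 read (30min, room temperature) quantified apoptosis induction. Cells were wild-type CHO-K1, treated with compound for 17hr at 37 C and 5% CO2.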

Test [14] has as its target Nuclear receptor subfamily 1 group I member 2 (Rattus norvegicus) (UniProt Q9R1A7). The experiment in a line: Rat pregnane X receptor (rPXR) activation by small molecules, qHTS assay (AID 1346983). Note: nearly all actives have a fitted effect of over 20% in size. Particulars: rPXR luciferase reporter cells, One-Glo luminescence, 24 h; max activation: stronger effect = higher value. Summed up:
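Luminescent readout (One-Glo luciferase, 30 min room temperature) followed 24 hr compound treatment at 37 C of rPXR cells plated 2,000 per well and preincubated 5hr; qHTS format with compounds delivered in DMSO.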

The target of test [15] is Nuclear receptor subfamily 1 group I member 2 (Homo sapiens) (UniProt O75469). The experiment in a line: Human pregnane X receptor (PXR) activation by small molecules, qHTS assay (AID 1346985). Note: nearly all actives have a fitted effect of over 40% in size. Note: potency is the fitted concentration of half-maximal effect. Summed up:
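DPX-2 cells (HepG2 co-transfected with a PXR response element and a CYP3A4-promoter luciferase construct) were seeded at 2,000 per well, rested 5 hr at 37C, then exposed to DMSO-dissolved compounds for 24 hr. Activation was read as luciferase luminescence.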

Values without a mark were called inactive. Inconclusive results are not listed. The source made the active and inactive calls. Unless noted, calls come from the whole dose curve; as a rule, active = well fitted curve in the direction sought with a large enough effect in the repeat runs; inconclusive = weak or mixed curves; inactive = no such curve, though single readings can be large; an effect the other way counts as inactive or inconclusive.
% is set by controls: 0 for no effect and ±100 for the full control effect.

Sequence of Nuclear receptor subfamily 1 group I member 2 (Homo sapiens) (O75469 whole entry, looked up): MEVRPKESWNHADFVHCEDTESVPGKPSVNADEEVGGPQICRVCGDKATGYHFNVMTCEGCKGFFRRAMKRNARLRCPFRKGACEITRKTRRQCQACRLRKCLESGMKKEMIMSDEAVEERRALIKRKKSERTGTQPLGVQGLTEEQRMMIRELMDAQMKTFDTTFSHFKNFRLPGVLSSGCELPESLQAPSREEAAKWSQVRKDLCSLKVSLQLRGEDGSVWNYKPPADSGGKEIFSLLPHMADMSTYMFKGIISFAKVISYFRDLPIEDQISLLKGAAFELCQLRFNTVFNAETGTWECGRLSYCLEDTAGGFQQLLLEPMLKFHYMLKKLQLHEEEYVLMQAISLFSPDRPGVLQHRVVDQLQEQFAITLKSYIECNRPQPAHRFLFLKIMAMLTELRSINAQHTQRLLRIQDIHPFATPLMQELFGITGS
Sequence of Voltage-gated inwardly rectifying potassium channel KCNH2 (Homo sapiens) (Q12809 whole entry, looked up): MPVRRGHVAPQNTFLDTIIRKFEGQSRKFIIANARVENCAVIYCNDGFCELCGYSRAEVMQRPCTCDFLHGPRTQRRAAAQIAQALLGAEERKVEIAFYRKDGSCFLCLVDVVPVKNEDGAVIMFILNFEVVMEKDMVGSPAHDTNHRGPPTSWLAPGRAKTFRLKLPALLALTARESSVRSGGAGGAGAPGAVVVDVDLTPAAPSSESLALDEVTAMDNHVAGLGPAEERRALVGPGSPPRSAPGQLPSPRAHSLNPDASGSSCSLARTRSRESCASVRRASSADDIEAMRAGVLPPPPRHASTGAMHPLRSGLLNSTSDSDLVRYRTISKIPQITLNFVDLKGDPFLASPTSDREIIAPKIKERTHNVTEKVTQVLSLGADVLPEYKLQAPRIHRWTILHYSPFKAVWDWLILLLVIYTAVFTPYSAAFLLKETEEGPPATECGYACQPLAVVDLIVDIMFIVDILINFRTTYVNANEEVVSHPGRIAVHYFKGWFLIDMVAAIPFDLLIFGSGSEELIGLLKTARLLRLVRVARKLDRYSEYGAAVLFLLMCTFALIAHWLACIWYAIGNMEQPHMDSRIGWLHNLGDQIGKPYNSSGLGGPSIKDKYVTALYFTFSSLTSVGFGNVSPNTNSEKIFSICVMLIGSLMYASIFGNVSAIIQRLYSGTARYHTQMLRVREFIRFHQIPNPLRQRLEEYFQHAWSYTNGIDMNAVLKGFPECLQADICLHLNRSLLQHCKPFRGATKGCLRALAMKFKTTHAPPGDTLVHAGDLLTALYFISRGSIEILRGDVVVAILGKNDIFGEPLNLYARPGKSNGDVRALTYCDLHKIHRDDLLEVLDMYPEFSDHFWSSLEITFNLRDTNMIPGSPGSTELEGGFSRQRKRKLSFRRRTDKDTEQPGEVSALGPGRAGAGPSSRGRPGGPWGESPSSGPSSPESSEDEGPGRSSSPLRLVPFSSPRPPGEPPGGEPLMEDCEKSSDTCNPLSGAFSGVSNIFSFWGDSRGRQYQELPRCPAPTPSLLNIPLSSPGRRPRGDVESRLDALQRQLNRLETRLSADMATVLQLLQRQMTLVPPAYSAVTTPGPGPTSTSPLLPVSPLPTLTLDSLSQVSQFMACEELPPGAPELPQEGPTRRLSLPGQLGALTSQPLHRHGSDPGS
Sequence of Cytochrome P450 1A2 (Homo sapiens) (P05177 whole entry, looked up): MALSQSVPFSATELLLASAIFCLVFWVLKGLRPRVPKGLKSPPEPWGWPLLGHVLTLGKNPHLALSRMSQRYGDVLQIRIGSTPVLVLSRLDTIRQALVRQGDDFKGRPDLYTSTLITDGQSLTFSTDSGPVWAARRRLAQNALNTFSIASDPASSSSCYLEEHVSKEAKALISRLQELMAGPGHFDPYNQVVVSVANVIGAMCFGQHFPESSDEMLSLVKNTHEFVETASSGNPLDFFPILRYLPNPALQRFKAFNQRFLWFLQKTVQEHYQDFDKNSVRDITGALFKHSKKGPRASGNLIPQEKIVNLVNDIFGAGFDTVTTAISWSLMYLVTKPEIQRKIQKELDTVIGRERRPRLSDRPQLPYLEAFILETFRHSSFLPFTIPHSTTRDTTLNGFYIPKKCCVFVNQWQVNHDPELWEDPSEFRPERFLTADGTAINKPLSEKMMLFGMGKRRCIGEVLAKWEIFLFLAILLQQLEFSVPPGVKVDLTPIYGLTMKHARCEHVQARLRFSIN
Sequence of Cytochrome P450 2D6 (Homo sapiens) (P10635 whole entry, looked up): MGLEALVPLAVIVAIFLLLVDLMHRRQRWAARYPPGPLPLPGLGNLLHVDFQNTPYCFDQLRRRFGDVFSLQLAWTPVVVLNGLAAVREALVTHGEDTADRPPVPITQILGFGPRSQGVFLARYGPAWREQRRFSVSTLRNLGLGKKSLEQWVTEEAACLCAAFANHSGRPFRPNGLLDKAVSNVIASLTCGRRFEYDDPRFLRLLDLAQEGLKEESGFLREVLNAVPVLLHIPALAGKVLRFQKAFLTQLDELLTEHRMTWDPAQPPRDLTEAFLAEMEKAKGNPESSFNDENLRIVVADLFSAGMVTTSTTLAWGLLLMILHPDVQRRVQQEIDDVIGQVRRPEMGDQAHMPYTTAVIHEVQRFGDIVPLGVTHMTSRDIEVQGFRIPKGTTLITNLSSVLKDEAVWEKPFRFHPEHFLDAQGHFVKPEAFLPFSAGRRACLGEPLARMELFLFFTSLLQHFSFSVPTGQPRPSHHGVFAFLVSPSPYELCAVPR
Sequence of Thyrotropin-releasing hormone receptor (Homo sapiens) (P34981 whole entry, looked up): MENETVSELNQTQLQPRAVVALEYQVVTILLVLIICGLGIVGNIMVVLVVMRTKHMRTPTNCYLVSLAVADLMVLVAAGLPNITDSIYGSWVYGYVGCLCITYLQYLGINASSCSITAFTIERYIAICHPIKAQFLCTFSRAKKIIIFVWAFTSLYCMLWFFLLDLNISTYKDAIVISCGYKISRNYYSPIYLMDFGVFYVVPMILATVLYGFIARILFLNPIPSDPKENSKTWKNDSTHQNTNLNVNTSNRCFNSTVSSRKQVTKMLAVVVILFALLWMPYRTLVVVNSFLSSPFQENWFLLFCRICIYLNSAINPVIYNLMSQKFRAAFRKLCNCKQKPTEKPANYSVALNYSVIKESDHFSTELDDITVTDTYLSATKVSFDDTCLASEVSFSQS
Sequence of Cytochrome P450 2C19 (Homo sapiens) (P33261 whole entry, looked up): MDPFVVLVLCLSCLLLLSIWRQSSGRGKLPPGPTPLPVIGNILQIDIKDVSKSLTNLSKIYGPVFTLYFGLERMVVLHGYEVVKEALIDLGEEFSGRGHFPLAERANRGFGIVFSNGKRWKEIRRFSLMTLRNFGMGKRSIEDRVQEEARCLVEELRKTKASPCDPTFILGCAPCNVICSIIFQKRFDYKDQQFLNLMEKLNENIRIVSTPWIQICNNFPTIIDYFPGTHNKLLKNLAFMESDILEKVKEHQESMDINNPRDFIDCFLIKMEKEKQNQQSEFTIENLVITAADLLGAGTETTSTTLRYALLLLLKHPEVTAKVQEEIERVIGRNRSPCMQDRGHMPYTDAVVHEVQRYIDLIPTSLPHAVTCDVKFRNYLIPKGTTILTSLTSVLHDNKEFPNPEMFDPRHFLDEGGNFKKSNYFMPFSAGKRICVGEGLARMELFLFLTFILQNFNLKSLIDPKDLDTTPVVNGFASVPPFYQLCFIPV
Sequence of Cytochrome P450 3A4 (Homo sapiens) (P08684 whole entry, looked up): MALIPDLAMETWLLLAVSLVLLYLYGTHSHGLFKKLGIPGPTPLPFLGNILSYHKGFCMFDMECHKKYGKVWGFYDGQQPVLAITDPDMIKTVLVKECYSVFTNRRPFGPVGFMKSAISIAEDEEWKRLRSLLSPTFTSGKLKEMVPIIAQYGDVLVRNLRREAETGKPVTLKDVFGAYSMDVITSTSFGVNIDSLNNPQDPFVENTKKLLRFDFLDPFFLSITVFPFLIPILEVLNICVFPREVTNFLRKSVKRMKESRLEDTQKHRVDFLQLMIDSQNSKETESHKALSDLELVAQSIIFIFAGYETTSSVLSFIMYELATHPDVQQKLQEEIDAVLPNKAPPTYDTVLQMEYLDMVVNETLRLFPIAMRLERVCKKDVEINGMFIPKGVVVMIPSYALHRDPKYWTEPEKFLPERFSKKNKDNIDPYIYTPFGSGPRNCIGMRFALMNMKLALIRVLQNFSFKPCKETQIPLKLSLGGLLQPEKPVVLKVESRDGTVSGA
Sequence of Cytochrome P450 2C9 (Homo sapiens) (P11712 whole entry, looked up): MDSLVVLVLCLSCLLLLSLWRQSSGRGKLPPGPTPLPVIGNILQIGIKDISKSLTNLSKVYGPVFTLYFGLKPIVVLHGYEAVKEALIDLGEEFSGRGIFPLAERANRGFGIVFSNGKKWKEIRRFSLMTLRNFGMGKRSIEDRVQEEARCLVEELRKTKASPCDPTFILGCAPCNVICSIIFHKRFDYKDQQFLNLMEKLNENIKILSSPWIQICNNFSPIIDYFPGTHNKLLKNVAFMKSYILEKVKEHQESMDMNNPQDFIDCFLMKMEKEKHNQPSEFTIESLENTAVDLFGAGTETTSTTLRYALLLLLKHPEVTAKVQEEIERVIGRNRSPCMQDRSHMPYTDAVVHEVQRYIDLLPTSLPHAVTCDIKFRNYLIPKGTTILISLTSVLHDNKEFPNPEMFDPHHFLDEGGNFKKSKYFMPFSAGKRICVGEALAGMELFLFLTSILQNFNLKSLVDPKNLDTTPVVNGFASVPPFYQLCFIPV
Sequence of Nuclear receptor subfamily 1 group I member 2 (Rattus norvegicus) (Q9R1A7 whole entry, looked up): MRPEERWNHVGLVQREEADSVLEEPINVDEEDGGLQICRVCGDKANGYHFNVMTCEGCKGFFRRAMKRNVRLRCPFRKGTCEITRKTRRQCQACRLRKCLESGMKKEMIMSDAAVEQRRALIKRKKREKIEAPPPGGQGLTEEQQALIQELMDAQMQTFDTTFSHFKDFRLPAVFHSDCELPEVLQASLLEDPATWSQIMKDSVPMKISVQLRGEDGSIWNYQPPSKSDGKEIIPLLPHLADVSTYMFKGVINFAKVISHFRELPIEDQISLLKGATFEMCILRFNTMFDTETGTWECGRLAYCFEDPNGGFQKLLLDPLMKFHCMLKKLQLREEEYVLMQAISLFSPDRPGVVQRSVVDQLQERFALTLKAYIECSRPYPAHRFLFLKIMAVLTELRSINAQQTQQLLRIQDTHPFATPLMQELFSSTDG

As for `CCCOC(=O)c1c(Cl)c(Cl)c(Cl)c(Cl)c1C(=O)OCCC`, the outcome in [1] was inactive. In addition, the Potency entry in [2], in test [3], in test [5], in test [9] and in test [10] was “inactive” each time. In addition, the Potency is 17.2 µM (active) in test [4], 7.1 µM (active) in test [6], 17.8 µM (active) in test [7] and 2.24 µM (active) in [8].
As to `Nc1ccc(S(=O)(=O)NCc2ccccc2)cc1`, the compound was called inactive in [1] and in test [13]. Also, the Potency result in test [11], in [12], in test [3], in test [4], in [15] and in test [5] was “inactive” each time. The Potency result in test [8] and in [9] was “inactive” in each case. Also, the max activation in test [14] is -1.8%. In addition, the Potency in test [6] is 2.19 µM (active).
Consider `COc1ccc(CCN(C)CCCN2CCc3cc(OC)c(OC)cc3CC2=O)cc1OC`, for which the outcome in test [1] and in test [13] was inactive. For the same compound, the Potency result in [11], in [12], in test [3], in test [4], in test [15] and in [5] was “inactive” each time. Also, the Potency entry in [6], in [7], in [8] and in test [10] was “inactive” each time. Besides, in test [14], the max activation was 3.44%.
As for `O=C1c2ccccc2C(=O)c2c(O)ccc(O)c21`, the outcome in test [1] and in [13] was inactive. The Potency result in [11], in test [12], in [3], in [5], in test [6] and in test [7] was “inactive” throughout. The Potency entry in [9] and in test [10] was “inactive” each time. The Potency in test [4] is 4.86 µM (active); in test [8], 3.17 µM (active).
For the compound `C=CCOC(=O)COCCC(C)C`, the result in test [1] and in [13] was inactive. Moreover, the Potency result in test [11], in [12], in test [3], in test [4], in [7] and in [8] was “inactive” in each case. In addition, the Potency entry in test [9] and in test [10] was “inactive” in each case.
As for `O=C(O)c1cc(Cl)cc(Cl)c1O`, the outcome in test [1] was inactive. The Potency result in test [11], in test [12], in [3], in test [5], in [6] and in test [9] was “inactive” in each case. Moreover, the Potency in test [7] is 28.3 µM (active).
On to `CC(C)C(O)C(C)(C)CO` (centres undefined), for which the call in test [1] and in test [13] was inactive. Besides, the Potency result in test [11], in test [12], in test [3], in [4] and in test [9] was “inactive” in each case. Further, the Potency was 32.7 µM (active) in [5], 41.2 µM (active) in [6] and 65.3 µM (active) in test [8].
For the compound `O=C(O)CO`, the compound was called inactive in [1] and in [13]. The Potency result in test [11], in test [12], in test [3], in test [4], in test [5] and in test [6] was “inactive” each time. For the same compound, the Potency entry in [7], in [8], in test [9] and in [10] was “inactive” each time.
In the case of `O=C1OC[C@H](Cc2cccc(O)c2)[C@H]1Cc1cccc(O)c1`, the call in test [1] and in test [13] was inactive. Besides, the Potency entry in test [11], in test [12], in test [3] and in [9] was “inactive” in each case. For the same compound, the Potency in [6] is 4.8 µM (active); in test [7], 13.5 µM (active); in test [8], 10.7 µM (active); in test [10] it was 9.58 µM (active).
For `CCN(CC)c1cccc(O)c1`, in test [1], the compound was called inactive. Besides, the Potency result in [2], in [12], in test [3] and in [9] was “inactive” each time. The Potency is 35.1 µM (active) in test [4]; 36.3 µM (active) in [5]; 5.13 µM (active) in test [6]; 64.6 µM (active) in [8]; 20.4 µM (active) in test [10].
As to `CCSC(=O)N(CC)CC`, the result in test [1] and in test [13] was inactive. The Potency result in [11], in [12], in [3], in [4], in [5] and in test [6] was “inactive” in each case. Further, the Potency result in test [7], in [9] and in [10] was “inactive” throughout.
Turning to `CCN(CC)CCOc1ccccc1C(=O)CCc1ccccc1`, the compound was classed as inactive in test [1] and in [13]. Besides, the Potency entry in test [11], in test [12], in test [3], in [6] and in test [7] was “inactive” throughout. Also, the Potency is 26.6 µM (active) in test [4]; 15.8 µM (active) in [15]; 0.692 µM (active) in [5]; 7.76 µM (active) in test [8]; 3.38 µM (active) in [9]. In addition, in test [14], the max activation was 4.09%.
As for `CC(=O)OCCC1CCCCC1`, the result in [1] was inactive. The Potency entry in test [2], in [12], in [3], in test [4], in test [5] and in [6] was “inactive” throughout. In addition, the Potency result in test [7], in test [9] and in [10] was “inactive” each time.
`O=C(O)CCS`: the result in [1] and in [13] was inactive. Moreover, the Potency entry in test [11], in test [12], in [3], in test [4], in test [5] and in test [6] was “inactive” in each case. Besides, the Potency result in [7], in test [8], in test [9] and in test [10] was “inactive” throughout.
In the case of `Nc1ccc(NC(=O)c2ccc(N)cc2)cc1`, the compound was called inactive in [1]. Besides, the Potency entry in test [2], in test [12], in [3], in [4], in [5] and in test [8] was “inactive” throughout. Further, the Potency entry in test [9] was “inactive”. For the same compound, the Potency in [10] is 5.65 µM (active).
For `CCCCOC(=O)CCCCC(=O)OCCCC`, the compound was classed as inactive in test [1] and in test [13]. Also, the Potency entry in test [11], in test [12], in test [3], in test [4], in test [5] and in [9] was “inactive” throughout. Also, the Potency result in [10] is “inactive”. For the same compound, the Potency in test [6] is 35.6 µM (active); in [8], 31.7 µM (active).
Regarding `CN(C)CC/C=C1\c2ccccc2Sc2ccc(Cl)cc21`, the result in test [1] and in test [13] was inactive. The Potency in test [2] was 29.8 µM (active); in test [5] it was 2.75 µM (active); in [8] it was 7.23 µM (active); in test [9], 3.01 µM (active). Moreover, the max activation in test [14] was 3.57%. The Potency result in test [7] is “inactive”.
Consider `C1=CCC2CC=CC2C1` (centres undefined), for which the compound was classed as inactive in test [1] and in test [13]. Also, the Potency result in test [11], in test [12], in [3], in [5] and in [9] was “inactive” in each case. The Potency in test [6] was 70.9 µM (active).
